Consider 13 molecules from PubChem BioAssay (Tox21).

Structures are written as SMILES. Several values for one entry are separate records, joined by “and”; a condition that tells them apart may be missing. Equal entries are not always repeated. Inconclusive results are not listed. Activity calls are given as the source filed them. Unless noted, calls come from the whole dose curve; as a rule, active = well fitted curve in the direction sought with a large enough effect in the repeat runs; inconclusive = weak or mixed curves; inactive = no such curve, though single readings can be large; an effect the other way counts as inactive or inconclusive.

Assay [1] is described as follows: qHTS assay to identify small molecule agonists of the androgen receptor (AR) signaling pathway in the presence of an antagonist - cell viability counter screen (AID 1259379). Note: nearly all actives have a fitted effect of over 25% in size. Note: potency is the fitted concentration of half-maximal effect. In a few lines: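 A CellTiter-Fluor read-out measured viability of MDA-kb2 reporter cells (MMTV promoter with AR and GR response elements). Treatment: nilutamide 3.0uM final with compounds at 15 concentrations, 16 hr, 37C, 0% CO2.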

The nature of assay [2]: qHTS assay to identify small molecule antagonists of the estrogen receptor beta (ER-beta) signaling pathway - cell viability counter screen (AID 1259382). Note: nearly all actives have a fitted effect of over 55% in size. Note: potency is the fitted concentration of half-maximal effect. In a few lines:
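Agonist-stimulated (1nM E2) ER-beta-UAS-bla HEK293T cells are incubated with library compounds for 16 hr at 37C. Cell viability is then assessed in the reporter-assay wells by adding CellTiter-Glo and reading luminescence after 30 min.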

Assay [3] can be described thus: qHTS assay to identify small molecule agonists or antagonists of the thyroid stimulating hormone receptor (TSHR) signaling pathway - wild type cell line counter screen (AID 1259384; calls by dose curve). In a few lines:
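Wild-type HEK293 cells were plated 18 h at 37 C/5% CO2, pin-dosed with compound plus Ro20-1724 medium, held 30 min at room temperature, then given cAMP-d2 and anti-cAMP-cryptate; fluorescence was read after 1 h. Fifteen concentrations, triplicate.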

Assay [4] is described as follows: qHTS assay to identify small molecule agonists of the estrogen receptor alpha (ER-alpha) signaling pathway in the presence of an antagonist - cell viability counter screen (AID 1259386).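 Note: cells exposed to compounds for 22 h at 37 °C before the viability read; nearly all actives have a fitted effect of over 30% in size.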 Note: potency is the fitted concentration of half-maximal effect. In a few lines: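 ICI-182,780 at 10.0nM final accompanies the compound titration (15 concentrations, 22hr, 37C) on VM7Luc4E2 cells. The CellTiter-Fluor fluorescence readout runs in the same wells as the luciferase assay.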

For assay [5], the target named is Progesterone receptor (Homo sapiens) (UniProt P06401). Put plainly: qHTS assay to identify small molecule agonists of the progesterone receptor (PR) signaling pathway (AID 1346784; calls by dose curve; note: nearly all actives have a fitted effect of over 30% in size). In a few lines: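 Reporter assay, GripTite PR-UAS-bla HEK 293T cells: 16 hr exposure to DMSO-dissolved compounds at 37C, 5% CO2, in steroid-depleted (2% charcoal-stripped FBS) medium; beta-lactamase measured by FRET fluorescence.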
Sequence of Progesterone receptor (Homo sapiens) (P06401 whole entry, looked up): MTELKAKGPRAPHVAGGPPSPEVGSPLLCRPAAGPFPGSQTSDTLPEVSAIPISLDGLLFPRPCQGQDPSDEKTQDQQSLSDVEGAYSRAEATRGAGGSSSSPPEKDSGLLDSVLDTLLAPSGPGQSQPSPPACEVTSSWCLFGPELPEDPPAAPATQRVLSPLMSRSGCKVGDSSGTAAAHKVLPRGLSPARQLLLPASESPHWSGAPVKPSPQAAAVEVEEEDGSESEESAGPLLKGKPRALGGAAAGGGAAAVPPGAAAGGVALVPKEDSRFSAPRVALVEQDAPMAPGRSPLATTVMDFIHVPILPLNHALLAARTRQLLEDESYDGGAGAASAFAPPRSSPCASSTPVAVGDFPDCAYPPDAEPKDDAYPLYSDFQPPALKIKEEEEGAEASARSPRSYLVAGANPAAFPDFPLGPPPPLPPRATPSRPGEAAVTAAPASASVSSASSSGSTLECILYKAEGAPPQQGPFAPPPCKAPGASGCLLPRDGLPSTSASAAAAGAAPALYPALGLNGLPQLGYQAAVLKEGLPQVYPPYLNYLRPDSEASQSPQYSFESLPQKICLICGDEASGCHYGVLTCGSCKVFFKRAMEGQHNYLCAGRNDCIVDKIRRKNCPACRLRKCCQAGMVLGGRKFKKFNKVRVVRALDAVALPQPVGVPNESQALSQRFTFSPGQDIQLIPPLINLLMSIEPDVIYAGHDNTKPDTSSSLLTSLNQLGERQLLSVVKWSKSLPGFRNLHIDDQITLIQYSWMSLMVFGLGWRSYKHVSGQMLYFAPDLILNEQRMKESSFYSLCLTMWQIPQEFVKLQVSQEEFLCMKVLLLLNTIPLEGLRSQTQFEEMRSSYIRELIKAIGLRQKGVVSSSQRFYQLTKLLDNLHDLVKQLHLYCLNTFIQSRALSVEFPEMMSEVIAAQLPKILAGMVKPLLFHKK

Assay [6] is described as follows: qHTS assay to identify small molecule antagonists of the progesterone receptor (PR) signaling pathway - cell viability counter screen (AID 1346798). Note: nearly all actives have a fitted effect of over 50% in size. Note: potency is the fitted concentration of half-maximal effect. In a few lines: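 In the same plates used for the beta-lactamase readout, cell viability of compound- and R5020-treated PR-UAS-bla HEK293T cells (16 hr, 37C) was assessed by CellTiter-Glo luminescence.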
Assay [7] can be described thus: qHTS assay to identify small molecule antagonists of the TGF-beta/Smad signaling pathway - cell viability counter screen (AID 1346824). Note: nearly all actives have a fitted effect of over 50% in size. Note: potency is the fitted concentration of half-maximal effect. In a few lines: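 SBE-bla HEK 293T cells were plated overnight at 37 C, then given compounds in DMSO plus TGF-beta1 (added as 0.25 ng/mL solution) for 5 hr. After the bla read, CellTiter-Glo was added to the same wells and luminescence read after 30 min at room temperature.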

Assay [8] in a line: qHTS assay to identify small molecule agonists of the TGF-beta/Smad signaling pathway - cell viability counter screen (AID 1346829). Note: top concentration of the series differs between compounds; nearly all actives have a fitted effect of over 45% in size. In a few lines:
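Here the cytotoxicity of library compounds is measured in SBE-bla HEK 293T cells treated for 5 hr, using CellTiter-Glo added to wells already read for the beta-lactamase reporter.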

The nature of assay [9]: qHTS assay to identify small molecule agonists of the TGF-beta/Smad signaling pathway (AID 1346859; active = well fitted activation curve with a large enough effect in the signal ratio in the repeat runs, not every such curve was filed as active; the % refers to the signal ratio; note: series mostly up to about 77 µM). In a few lines: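 Screening used HEK 293T SBE-bla cells at 4,000/well. Test agents: 5 hr, 37 C. Detection: FRET substrate, 2 hr RT, then excitation 405 nm with emissions at 460 and 530 nm.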
In assay [10] the target is Thyrotropin-releasing hormone receptor (Homo sapiens) (UniProt P34981). Put plainly: qHTS assay to identify small molecule antagonists of the thyrotropin-releasing hormone receptor (TRHR) signaling pathway (AID 1346877; active = well fitted inhibition curve with a large enough effect in the repeat runs, not every such curve was filed as active; note: series mostly up to about 51 µM). In a few lines:
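Screening used HEK293 cells engineered with TRHR, with a brief 5 min room-temperature compound exposure preceding addition of TRH to 1 nM. The read-out was kinetic calcium-dye fluorescence, concentration-response from 15 doses in triplicate.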

Assay [11] shares this target. Description: qHTS assay to identify small molecule agonists of the thyrotropin-releasing hormone receptor (TRHR) signaling pathway (AID 1346891; calls by dose curve; note: series mostly up to about 58 µM). In a few lines: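 Readout was intracellular calcium fluorescence in TRHR-Hek293 cells. Cells were incubated 18 h, dye-loaded 2 h at 37 °C, and treated with compound in agonist mode.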
The nature of assay [12]: Caspase-3/7 induction in HepG2 cells by small molecules, qHTS assay (AID 1346978). Note: nearly all actives have a fitted effect of over 15% in size. In a few lines: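 Wild-type HepG2 cells (2,000/well) were settled 5 h at 37 C, 5% CO2, then exposed to compounds in DMSO for 17 h. Caspase-3/7 activity was read by luminescence 30 min after adding Caspase-Glo 3/7 reagent at room temperature.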
Assay [13] deals with Androgen receptor (Homo sapiens) (UniProt P10275). Put plainly: qHTS assay to identify small molecule agonists of the androgen receptor (AR) signaling pathway in the presence of an antagonist (AID 1259381; calls by dose curve; note: nearly all actives have a fitted effect of over 15% in size). In a few lines: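 Using human MDA-kb2 cells with an MMTV promoter–luciferase construct (AR and GR response elements), agonist activity is scored under 3.0uM nilutamide (final) co-treatment; 16hr incubation, 37C, luminescence readout via ONE-Glo.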
Sequence of Androgen receptor (Homo sapiens) (P10275 whole entry, looked up): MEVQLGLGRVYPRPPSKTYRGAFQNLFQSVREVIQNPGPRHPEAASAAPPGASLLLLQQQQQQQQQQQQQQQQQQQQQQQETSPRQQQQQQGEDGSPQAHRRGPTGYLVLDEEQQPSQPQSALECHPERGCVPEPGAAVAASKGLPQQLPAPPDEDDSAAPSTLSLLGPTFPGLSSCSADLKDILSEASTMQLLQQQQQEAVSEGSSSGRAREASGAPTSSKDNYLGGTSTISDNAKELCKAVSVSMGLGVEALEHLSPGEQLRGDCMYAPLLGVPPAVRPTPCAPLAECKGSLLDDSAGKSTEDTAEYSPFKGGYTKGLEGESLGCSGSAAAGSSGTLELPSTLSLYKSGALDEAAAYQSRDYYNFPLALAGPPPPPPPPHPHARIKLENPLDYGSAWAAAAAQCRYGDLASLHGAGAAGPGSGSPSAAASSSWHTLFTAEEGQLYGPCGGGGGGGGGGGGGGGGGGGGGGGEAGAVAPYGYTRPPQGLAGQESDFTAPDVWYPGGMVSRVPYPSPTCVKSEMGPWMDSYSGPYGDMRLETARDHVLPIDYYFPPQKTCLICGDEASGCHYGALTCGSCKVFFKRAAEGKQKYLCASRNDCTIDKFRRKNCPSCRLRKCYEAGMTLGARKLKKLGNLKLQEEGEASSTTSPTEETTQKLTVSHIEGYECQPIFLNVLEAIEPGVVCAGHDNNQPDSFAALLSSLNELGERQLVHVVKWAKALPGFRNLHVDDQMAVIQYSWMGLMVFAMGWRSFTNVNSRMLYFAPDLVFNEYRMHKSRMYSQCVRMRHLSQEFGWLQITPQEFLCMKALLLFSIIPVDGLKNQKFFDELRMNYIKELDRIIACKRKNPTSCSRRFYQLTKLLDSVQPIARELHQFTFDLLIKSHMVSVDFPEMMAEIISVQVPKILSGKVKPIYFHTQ

The target in assay [14] is Estrogen receptor (Homo sapiens) (UniProt P03372). Put plainly: qHTS assay to identify small molecule agonists of the estrogen receptor alpha (ER-alpha) signaling pathway in the presence of an antagonist (AID 1259383; calls by dose curve; note: top concentration of the series differs between compounds; nearly all actives have a fitted effect of over 15% in size). In a few lines: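 Using VM7Luc4E2 cells seeded 24hr before treatment, antagonist ICI-182,780 (10.0nM final) was added, followed by compounds at 15 concentrations. Plates incubated 22hr; ONE-Glo luminescence quantified reporter activity.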
Sequence of Estrogen receptor (Homo sapiens) (P03372 whole entry, looked up): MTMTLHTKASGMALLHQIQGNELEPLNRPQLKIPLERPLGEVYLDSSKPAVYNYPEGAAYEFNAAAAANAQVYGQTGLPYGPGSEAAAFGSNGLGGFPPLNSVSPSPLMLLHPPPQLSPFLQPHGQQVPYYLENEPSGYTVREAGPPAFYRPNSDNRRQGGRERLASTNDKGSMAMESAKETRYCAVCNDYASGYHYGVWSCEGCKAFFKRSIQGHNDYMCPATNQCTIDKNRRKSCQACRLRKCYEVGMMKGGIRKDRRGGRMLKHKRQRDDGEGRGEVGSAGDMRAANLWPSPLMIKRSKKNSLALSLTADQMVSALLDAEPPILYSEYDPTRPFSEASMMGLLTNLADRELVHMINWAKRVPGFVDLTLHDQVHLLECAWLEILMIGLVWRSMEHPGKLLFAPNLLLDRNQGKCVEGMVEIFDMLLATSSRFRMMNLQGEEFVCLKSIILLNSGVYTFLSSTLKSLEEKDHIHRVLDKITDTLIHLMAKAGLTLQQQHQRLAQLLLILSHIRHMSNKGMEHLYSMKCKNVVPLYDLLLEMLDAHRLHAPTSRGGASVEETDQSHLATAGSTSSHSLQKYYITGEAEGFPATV

Assay [15] concerns the target Thyrotropin receptor (Homo sapiens) (UniProt P16473). Put plainly: qHTS assay to identify small molecule antagonists of the thyroid stimulating hormone receptor (TSHR) signaling pathway (AID 1259385; calls by dose curve; note: nearly all actives have a fitted effect of over 20% in size; note: potency is the fitted concentration of half-maximal effect). In a few lines: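 TSHR-HEK293 cells were plated and held 18 h at 37C/5% CO2, then given compound plus Ro20-1724 and stimulated with TSH at 1.5 ng/mL final. After 30 min at room temperature, cAMP was detected with cAMP-d2/anti-cAMP-cryptate (1 h) by fluorescence.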

Assay [16] in a line: Human pregnane X receptor (PXR) small molecule agonists, qHTS cell viability counter screen (AID 1346977). Note: nearly all actives have a fitted effect of over 50% in size. Note: potency is the fitted concentration of half-maximal effect. In a few lines: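 In each well, the PXR reporter HepG2 line was checked for viability: CellTiter-Fluor reagent added 23hr post-dosing, fluorescence read after 1hr incubation at 37C.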
Assay [17] in a line: qHTS assay to identify small molecule agonists of the estrogen receptor beta (ER-beta) signaling pathway - cell viability counter screen (AID 1259380). Note: nearly all actives have a fitted effect of over 30% in size. Note: potency is the fitted concentration of half-maximal effect. In a few lines:
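Cells used were ER-beta-UAS-bla HEK293T in medium with 2% charcoal-stripped FBS. They were treated for 16 hr at 37C. Viability came from CellTiter-Glo luminescence.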

Assay [18] addresses Progesterone receptor (Homo sapiens) (UniProt P06401). Put plainly: qHTS assay to identify small molecule antagonists of the progesterone receptor (PR) signaling pathway (AID 1346795; active = well fitted inhibition curve with a large enough effect in the signal ratio in the repeat runs, not every such curve was filed as active; the % refers to the signal ratio; note: potency is the fitted concentration of half-maximal effect). In a few lines:
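Stimulus R5020 at 1 nM final; cells HEK293T PR-UAS-bla; medium with 2% charcoal-stripped FBS; compound exposure 16 hr at 37C, 5% CO2; detection by FRET beta-lactamase substrate, 2 hr, room temperature.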

Assay [19] can be described thus: qHTS assay to identify small molecule agonists of the progesterone receptor (PR) signaling pathway - cell viability counter screen (AID 1346799; calls by dose curve; note: nearly all actives have a fitted effect of over 45% in size; note: potency is the fitted concentration of half-maximal effect). In a few lines:
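Multiplexed viability read: CellTiter-Glo luminescence, 30 min RT, following LiveBLAzer FRET measurement on PR-UAS-bla HEK293T cells exposed to compounds 16 hr.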

Sequence of Thyrotropin receptor (Homo sapiens) (P16473 whole entry, looked up): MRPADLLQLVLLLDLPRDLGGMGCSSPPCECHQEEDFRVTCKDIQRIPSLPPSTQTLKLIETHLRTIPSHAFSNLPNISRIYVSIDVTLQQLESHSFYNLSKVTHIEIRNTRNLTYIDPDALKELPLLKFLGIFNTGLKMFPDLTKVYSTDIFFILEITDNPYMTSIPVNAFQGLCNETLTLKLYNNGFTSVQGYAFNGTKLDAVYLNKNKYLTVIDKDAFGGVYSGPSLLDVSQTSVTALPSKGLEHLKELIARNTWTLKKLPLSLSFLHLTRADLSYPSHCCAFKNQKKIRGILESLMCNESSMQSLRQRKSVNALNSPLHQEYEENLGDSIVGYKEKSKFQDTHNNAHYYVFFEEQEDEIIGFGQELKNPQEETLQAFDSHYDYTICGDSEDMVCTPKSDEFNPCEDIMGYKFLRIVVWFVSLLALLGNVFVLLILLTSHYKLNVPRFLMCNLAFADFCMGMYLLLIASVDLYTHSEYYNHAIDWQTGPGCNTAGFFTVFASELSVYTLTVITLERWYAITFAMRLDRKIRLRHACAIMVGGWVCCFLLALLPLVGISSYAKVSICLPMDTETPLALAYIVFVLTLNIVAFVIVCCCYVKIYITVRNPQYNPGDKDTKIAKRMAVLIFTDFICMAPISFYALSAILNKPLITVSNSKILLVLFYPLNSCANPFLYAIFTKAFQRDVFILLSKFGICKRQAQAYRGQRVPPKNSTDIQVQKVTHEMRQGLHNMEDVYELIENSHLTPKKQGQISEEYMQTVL
Sequence of Thyrotropin-releasing hormone receptor (Homo sapiens) (P34981 whole entry, looked up): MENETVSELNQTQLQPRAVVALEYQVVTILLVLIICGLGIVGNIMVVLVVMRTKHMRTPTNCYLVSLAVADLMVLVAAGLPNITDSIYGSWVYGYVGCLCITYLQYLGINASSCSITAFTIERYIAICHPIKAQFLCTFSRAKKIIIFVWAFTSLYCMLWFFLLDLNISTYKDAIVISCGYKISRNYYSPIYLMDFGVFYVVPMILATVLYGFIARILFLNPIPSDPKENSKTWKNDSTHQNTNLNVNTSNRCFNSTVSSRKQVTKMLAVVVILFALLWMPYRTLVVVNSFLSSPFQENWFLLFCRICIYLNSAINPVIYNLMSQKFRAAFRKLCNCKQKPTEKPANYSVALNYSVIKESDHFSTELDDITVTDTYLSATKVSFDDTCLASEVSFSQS

As to `CN(C)c1ccc(N=Nc2ccccc2)cc1`, the Potency in [1] and in assay [4] was 48.6 µM (active) throughout. Further, the Potency result in [2], in assay [5], in assay [6], in assay [7], in [8] and in assay [10] was “inactive” in each case. Besides, the Potency entry in [11] and in assay [12] was “inactive” in each case. Further, the call in assay [3] and in [9] was inactive.

`O=c1c(C2CC(c3ccc(-c4ccc(Br)cc4)cc3)Cc3ccccc32)c(O)sc2ccccc12` (stereo unspecified): the Potency in assay [1] was 29.8 µM (active); in [16] it was 18.8 µM (active). Moreover, the Potency entry in [13], in assay [2], in assay [14], in [15], in [5] and in assay [7] was “inactive” throughout. For the same molecule, the Potency result in [8], in assay [10], in assay [11] and in assay [12] was “inactive” in each case. Further, the call in assay [3] and in assay [9] was inactive.

As to `C=CC(=O)OCCCCOC(=O)C=C`, the Potency in assay [1] was 54.5 µM (active). Further, the Potency entry in [17], in assay [14], in assay [15], in assay [4], in assay [18] and in assay [6] was “inactive” each time. Besides, the Potency result in [19], in assay [7], in assay [8], in [11] and in assay [12] was “inactive” each time. Moreover, the result in assay [9] was inactive.

`COc1ccc(OC)c(CC(C)N)c1` (stereo unspecified): the Potency entry in [1], in assay [17], in assay [14], in [15], in [4] and in assay [5] was “inactive” throughout. For the same molecule, the Potency result in [18], in assay [6], in assay [19], in assay [7], in assay [8] and in assay [10] was “inactive” throughout. Besides, the Potency result in assay [11], in [16] and in assay [12] was “inactive” in each case. In assay [9], the result was inactive.

As for `N#C/C=C/C#N`, the Potency result in [1], in [17], in [15], in assay [4], in [5] and in [6] was “inactive” in each case. Also, the Potency result in [19], in [7], in [8], in assay [10], in assay [11] and in assay [16] was “inactive” in each case. Besides, in [12], the Potency entry is “inactive”. Further, the molecule was called inactive in assay [3] and in assay [9]. For the same molecule, in assay [18], the Potency was 45.3 µM (active).

Consider `CCc1nn(C)c(C(=O)NCc2ccc(C(C)(C)C)cc2)c1Cl`, for which the Potency is 0.306 µM (active) in [1]; 54.5 µM (active) in assay [17]; 61.1 µM (active) in assay [15]; 54.5 µM (active) in assay [19]; 0.389 µM (active) in assay [7]; 10.9 µM (active) in assay [16]. Moreover, the Potency entry in assay [14], in assay [10], in assay [11] and in assay [12] was “inactive” in each case. The result in assay [3] and in assay [9] was inactive.

Consider `CN(C)CCc1c[nH]c2cccc(O)c12`, for which the Potency entry in assay [1], in assay [17], in assay [4], in assay [5], in assay [7] and in [8] was “inactive” each time. Further, the Potency result in assay [12] was “inactive”. Also, the molecule was classed as inactive in assay [9].

As for `CCCCOCN(C(=O)CCl)c1c(CC)cccc1CC`, the Potency entry in assay [1], in [13], in assay [2], in [14], in [4] and in [5] was “inactive” throughout. Besides, the Potency result in assay [6], in assay [7], in assay [8] and in [12] was “inactive” each time. In addition, the outcome in assay [3] was inactive. Moreover, the Potency in [15] was 61.1 µM (active).

Regarding `[Cd+2].[Cl-].[Cl-]`, the Potency result in assay [1], in assay [8] and in assay [12] was “inactive” in each case. Further, the Potency in assay [17] is 69.1 µM (active) and 68.6 µM (active); in assay [4], 61.6 µM (active) and 54.5 µM (active); in [6], 4.36 µM (active) and 2.73 µM (active); in assay [19], 13.8 µM (active) and 6.11 µM (active); in assay [16], 794 nM (active) and 344 nM (active). In addition, the call in [9] was inactive.

In the case of `CC(C)(C)c1ccc(CSc2cnn(C(C)(C)C)c(=O)c2Cl)cc1`, the Potency in assay [1] was 0.0433 µM (active); in assay [4] it was 2.43 µM (active); in assay [16], 0.122 µM (active). Further, the Potency result in [2], in [14], in [5], in assay [6], in assay [7] and in assay [8] was “inactive” each time. The Potency entry in assay [11] and in [12] was “inactive” each time. Moreover, the molecule was classed as inactive in assay [3] and in assay [9].

On to `CCOCCOC(C)=O`, for which the Potency result in assay [1], in assay [2], in assay [14], in assay [15], in [8] and in assay [10] was “inactive” in each case. For the same molecule, the Potency entry in [11], in assay [16] and in assay [12] was “inactive” in each case. Also, the molecule was called inactive in assay [9].

For the molecule `O=[N+]([O-])O.O=[N+]([O-])O.[Cd]`, the Potency entry in [1], in assay [15] and in assay [12] was “inactive” throughout. The Potency in [2] was 54.5 µM (active); in assay [6], 3.06 µM (active); in assay [19], 4.86 µM (active); in assay [16] it was 5.45 µM (active). Also, the molecule was called inactive in assay [3] and in assay [7].

For `c1ccc2c(c1)OCC(C1=NCCN1)O2` (stereo unspecified), the Potency entry in assay [1], in [2], in assay [14], in [15], in assay [4] and in assay [5] was “inactive” in each case. In addition, the Potency result in [6], in assay [19], in [7], in assay [8], in assay [10] and in assay [11] was “inactive” throughout. In assay [12], the Potency entry is “inactive”. Moreover, the result in assay [3] and in assay [9] was inactive. Further, the figures for the Potency in assay [18] and in assay [16] were 21.1 µM (active) and 26.6 µM (active), respectively.
